Reference: PubChem BioAssay AID995 (National Center for Advancing Translational Sciences (NCATS), 2007)
The campaign covered roughly 72,000 compounds. About 710 (0.99%) were called active. Another 7% or so got no clear call; they are omitted. The call rests on the fitted dose curve; in most records, active means well fitted inhibition curve with a large enough effect; inconclusive means small, poorly fitted or top-dose-only effect; inactive means no such curve, though single readings can be large or run the other way. Many of the other results were omitted from the sample, so actives are more common in it than they were.

assay: qHTS Assay for Inhibitors of the ERK Signaling Pathway using a Homogeneous Screening Assay; conditions: HEK293-V1b, vasopressin-stimulated pERK AlphaScreen; series mostly up to 57.5 µM; further: nearly all actives have a fitted effect of over 55% in size
Outline: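 Phosphorylated ERK1/2 detected via AlphaScreen bead proximity in lysates of V1b-expressing HEK293 cells given 25 nM vasopressin for 5 min after 30 min compound exposure (37 °C). AC50 from Hill equation; basal DMSO 0%, vasopressin 100%.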
On the % scale 0 is the no-effect control and ±100 the full control effect; potency means the concentration at half of the fitted maximal effect.

activity, negative = inhibition, inactive:
Cc1cc(OCC(=O)O)c(Cl)cc1Cl -16.5% [at 11.5 µM]
O=C(O)c1nn(-c2ccc(Cl)cc2)c2c1C(=O)c1ccccc1C2=O -10.9% [at 11.5 µM]
O=C(O)c1ccc(C(=O)c2ccccc2C(=O)O)cc1C(=O)O 14.2% [at 11.5 µM]
S=c1c2[nH]cnc2ncn1CCSc1ncnc2nc[nH]c12 -0.588% [at 11.5 µM]

Potency, inactive:
COc1ccc(-c2nc(SCC(=O)N3CCOCC3)n[nH]2)cc1
Nc1nc2[nH]c(=O)c(=O)[nH]c2c(=O)[nH]1
CC(C)C1=CC2=CC[C@@H]3[C@](C)(CO)CCC[C@]3(C)C2CC1 (some centres undefined)
O=C1OC(C(O)CO)C(O)=C1O (centres undefined)
Fc1cccc(/C=N\N=C/c2cccc(F)c2)c1
CC(=O)OCC(=O)[C@@]1(O)CCC2C3CCC4=CC(=O)CC[C@]4(C)C3C(=O)C[C@]21C (some centres undefined)
COC(=O)[C@H]1[C@H]2C[C@H]3c4[nH]c5ccccc5c4CCN3C[C@@H]2CC[C@@H]1O
COc1ccc(CC(=O)Nc2ccc(-c3nnc(-c4ccccc4)o3)cc2)cc1
COC(=O)[C@H]1C[C@@H]1[C@H](NC(=O)Oc1ccc(F)cc1)c1ccccc1
CC(C)=CCC/C(C)=C/CC/C(C)=C/CC/C(C)=C/CO
O=C(NCCN1CCOCC1)c1c(F)c(F)c(F)c(F)c1F
COC(=O)CC1C(C)(C)C(OC(C)=O)C2CC3=C4CC(=O)OC(c5ccoc5)[C@]4(C)CCC3[C@@]1(C)C2=O (some centres undefined)
CCCCCCCCCCCC(=O)O[C@H](CC(=O)O)C[N+](C)(C)C
Cc1cccc(CNc2cc(-c3ccccc3Cl)ncn2)c1
C/C=C(/C)C(=O)OC1Cc2c(ccc3ccc(=O)oc23)OC1(C)C (centres undefined)
CCC1=C(OC(=O)N(CC)CC)N2C(=O)OC(=NCC3CC3)[C@]2(C)[C@H]2C1=CC[C@H]1C(=O)N(CC(=O)OC)C(=O)[C@H]12
Cc1ccc(S(=O)(=O)NC(=O)NN2C[C@H]3CCC[C@@H]3C2)cc1
O=C(O)COc1nsnc1N1CCOCC1
COc1cc(OC)c2c(c1Cl)OC1(C2=O)C(O)=CC(=O)CC1C (centres undefined)
CC(C)[C@H]1CC[C@@H](C)C[C@H]1O
Fc1ccc(Br)cc1/C=N/n1cnnc1
Nc1nc2c(nc(Cl)n2C2OC(CO)C(O)C2O)c(=O)[nH]1 (centres undefined)
O=C(NCCCN1CCN(C2CCCCC2)CC1)Nc1ccccc1C(F)(F)F
CCCCCn1c(SCCC(C)C)nc2c1c(=O)[nH]c(=O)n2C
Cc1ccccc1NC(=O)CNc1ccccc1N1CCCCC1
Cc1ccc(NC(=O)c2cccc(N(C)C)c2)cc1NC(=O)c1ccc(O)cc1
O=C(NCc1cccs1)c1ccc2c(c1)ncn2C1CCCC1
C=CC(=C)CCC=C(C)C
COc1ccccc1-c1nnc(SCC(=O)Nc2cc(C)on2)o1
C=CCn1c(CSc2nc3ccccc3s2)nnc1SCC(=O)NCc1ccco1
C=C1C([C@@]2(C)C(OC(C)=O)CC(=O)O[C@@](C)(COC(C)=O)C2CC(=O)OC)C(OC=O)C(OC(=O)C(O)C(C)CC)[C@]2(C)C(c3ccoc3)CC(=O)C12O (some centres undefined)
O=C(c1csnn1)N1CCC2(CCN(Cc3nccs3)CC2)CC1
COC(=O)[C@@H]1C[C@@]2(O)[C@H](O)[C@H](O)[C@H](O)C[C@H]2N1CC1CCCCC1
Oc1cc(O)c2c(c1)OC(c1ccc(O)c(O)c1)C(O)C2 (centres undefined)
O=c1c(CCc2ccccc2)nc2cnc(N3CCNCC3)nc2n1Cc1cccs1

Potency, active:
O=C(CSc1nnc(-c2cccs2)n1Cc1ccco1)c1ccc2c(c1)OCO2 31.6 µM
CCOC(=O)c1cnc(SCC(=O)NCc2ccco2)nc1N 25.1 µM
Cc1ccc(-c2nn(CC(C)(C)C)c3ncnc(N)c23)cc1 7.94 µM
COC(=O)C1=C(C)NC2=C(C(=O)c3ccccc32)C1c1ccc(-c2ccc(C(=O)O)cc2)o1 (centres undefined) 25.1 µM
COc1ccc(OC)c(NC(=O)CSc2nc3cccnc3n2C)c1 20 µM
